# Test results from the supplement of paper PMC8728848.
# This excerpt belongs to a sample that is enriched for the strongest signals.
# Columns and labels:
# Assay in all cases: glycan array binding signal (z-score within array); higher = stronger binding
# Settings in all cases: glycan notation: IUPAC condensed, linker removed
# [1] = target: Fuc(a1-2)Gal(b1-3)GalNAc
# Procedure, shortened: (§1)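 The Consortium for Functional Glycomics database supplied 3228 glycan arrays, of which those lacking an available protein sequence were dropped. The binding signal, a within-array Z-score, was averaged across arrays of the same protein sequence and across linkers. Negative scores can be read as non-binding.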
# [2] = target: Fuc(a1-2)Gal(b1-3)GlcNAc(b1-3)[Fuc(a1-3)[Gal(b1-4)]GlcNAc(b1-6)]Gal(b1-4)Glc
# Procedure, shortened: as §1
# [3] = target: Fuc(a1-2)Gal(b1-3)[Fuc(a1-4)]GlcNAc(b1-2)Man(a1-3)[Fuc(a1-2)Gal(b1-3)[Fuc(a1-4)]GlcNAc(b1-2)Man(a1-6)]Man(b1-4)GlcNAc(b1-4)GlcNAc
# Procedure, shortened: as §1
# [4] = target: Fuc(a1-2)Gal(b1-3)[Fuc(a1-4)]GlcNAc(b1-3)[Gal(b1-4)GlcNAc(b1-6)]Gal(b1-4)Glc
# Procedure, shortened: as §1
# [5] = target: Fuc(a1-2)Gal(b1-4)Glc
# Procedure, shortened: as §1
# [6] = target: Fuc(a1-2)Gal(b1-4)[Fuc(a1-3)]GlcNAc(b1-2)Man(a1-3)[Fuc(a1-2)Gal(b1-4)[Fuc(a1-3)]GlcNAc(b1-2)Man(a1-6)]Man(b1-4)GlcNAc(b1-4)GlcNAc
# Procedure, shortened: as §1
# [7] = target: Fuc(a1-2)[Gal(a1-3)]Gal(b1-4)GlcNAc
# Procedure, shortened: as §1
# [8] = target: Fuc(a1-2)[GalNAc(a1-3)]Gal(b1-3)GlcNAc(b1-2)Man(a1-3)[Fuc(a1-2)[GalNAc(a1-3)]Gal(b1-3)GlcNAc(b1-2)Man(a1-6)]Man(b1-4)GlcNAc(b1-4)GlcNAc
# Procedure, shortened: as §1
# [9] = target: Fuc(a1-2)[GalNAc(a1-3)]Gal(b1-4)GlcNAc(b1-3)Gal(b1-4)GlcNAc
# Procedure, shortened: as §1
# [10] = target: Fuc(a1-2)[GalNAc(a1-4)]Gal(b1-4)GlcNAc
# Procedure, shortened: as §1
# [11] = target: Fuc(a1-3)[Gal(b1-4)]GlcNAc(b1-3)GalNAc
# Procedure, shortened: as §1
# [12] = target: Gal(a1-3)Gal(b1-4)GlcNAc
# Procedure, shortened: as §1
# [13] = target: Gal(a1-3)Gal(b1-4)[Fuc(a1-3)]GlcNAc(b1-2)Man(a1-3)[Gal(a1-3)Gal(b1-4)[Fuc(a1-3)]GlcNAc(b1-2)Man(a1-6)]Man(b1-4)GlcNAc(b1-4)GlcNAc
# Procedure, shortened: as §1
# [14] = target: Gal(a1-3)GalNAc
# Procedure, shortened: as §1
# [15] = target: Gal(a1-4)Gal(b1-3)GlcNAc(b1-2)Man(a1-3)[Gal(a1-4)Gal(b1-3)GlcNAc(b1-2)Man(a1-6)]Man(b1-4)GlcNAc(b1-4)GlcNAc
# Procedure, shortened: as §1
# [16] = target: Gal(b1-3)GlcNAc(b1-2)Man(a1-3)[Gal(b1-3)GlcNAc(b1-2)Man(a1-6)]Man(b1-4)GlcNAc(b1-4)GlcNAc
# Procedure, shortened: as §1
# [17] = target: Gal(b1-3)GlcNAc(b1-3)Gal(b1-4)GlcNAc(b1-6)[Gal(b1-3)GlcNAc(b1-3)]Gal(b1-4)Glc
# Procedure, shortened: as §1
# [18] = target: Gal(b1-3)[Fuc(a1-4)]GlcNAc(b1-3)Gal(b1-4)GlcNAc
# Procedure, shortened: as §1
# [19] = target: Gal(b1-4)Glc6S
# Procedure, shortened: as §1
# [20] = target: Gal(b1-4)GlcNAc(b1-3)Gal(b1-4)GlcNAc
# Procedure, shortened: as §1
# [21] = target: Gal(b1-4)GlcNAc(b1-3)[Gal(b1-4)GlcNAc(b1-6)]GalNAc
# Procedure, shortened: as §1
# [22] = target: GalNAc(b1-3)Gal(a1-6)Gal(b1-4)Glc
# Procedure, shortened: as §1
# [23] = target: GlcNAc(b1-2)Man(a1-3)[GlcNAc(b1-2)Man(a1-6)]Man(b1-4)GlcNAc(b1-4)GlcNAc
# Procedure, shortened: as §1
# [24] = target: GlcNAc(b1-3)Man
# Procedure, shortened: as §1
# [25] = target: Kdn(a2-3)Gal(b1-4)Glc
# Procedure, shortened: as §1
# [26] = target: Man(a1-2)Man(a1-3)[Man(a1-2)Man(a1-6)]Man
# Procedure, shortened: as §1
# [27] = target: Man(a1-3)[Man(a1-6)]Man
# Procedure, shortened: as §1
# [28] = target: Neu5Ac(a2-3)Gal(b1-3)GalNAc(b1-4)[Neu5Ac(a2-3)]Gal(b1-4)Glc
# Procedure, shortened: as §1
# [29] = target: Neu5Ac(a2-3)Gal(b1-4)Glc
# Procedure, shortened: as §1
# [30] = target: Neu5Ac(a2-3)Gal(b1-4)GlcNAc(b1-3)Gal(b1-4)GlcNAc
# Procedure, shortened: as §1
binder,measurement,setting,value
"SAG3 (Toxoplasma gondii), Q9BJ39 (protein) MQLWRRRAAGPASLGRQSLPLGCFFAAFGLCVLSAILGTGERGLFVAAGNSRRKITYFGTLTQKAPNWYRCSSTRAKEEVVGHVTLNKEHPDMTIECVDDGLGGEFLPLEGARSSYPRVCHIDAKDQDDCERNRGFLTDYIPGAKQYWYKIEKVEQNGEQSVLYKFTVPWILLPPAKQRYKVGCRYPNHEYCFVEVTVEPTPPMVEGKRVTCGYSESGPVNLEVDLSKNANFIEIRCGEQHHPQPSTYTLQYCSGDSVDPQKCSPQSLTNIFYDYSSSWWKGKLNGPDGATLTIPPGGFPEEDKSFLVGCSLTVDGPPFCNVKVRVAGNPRKWERGGGGHPGSGGLQPGTDGETQAGTGSSAGASSRMASVALAFLLGLLVHVAA",glycan array binding signal (z-score),[1],-0.359
same,glycan array binding signal (z-score),[2],0.235
same,glycan array binding signal (z-score),[3],6.32
same,glycan array binding signal (z-score),[4],0.4
same,glycan array binding signal (z-score),[5],-0.397
same,glycan array binding signal (z-score),[6],2.31
same,glycan array binding signal (z-score),[7],0.112
same,glycan array binding signal (z-score),[8],-0.473
same,glycan array binding signal (z-score),[9],-0.084
same,glycan array binding signal (z-score),[10],-0.046
same,glycan array binding signal (z-score),[11],2.86
same,glycan array binding signal (z-score),[12],-0.223
same,glycan array binding signal (z-score),[13],4.74
same,glycan array binding signal (z-score),[14],-0.176
same,glycan array binding signal (z-score),[15],-0.051
same,glycan array binding signal (z-score),[16],0.157
same,glycan array binding signal (z-score),[17],0.551
same,glycan array binding signal (z-score),[18],-0.077
same,glycan array binding signal (z-score),[19],-0.304
same,glycan array binding signal (z-score),[20],0.013
same,glycan array binding signal (z-score),[21],-0.475
same,glycan array binding signal (z-score),[22],-0.162
same,glycan array binding signal (z-score),[23],-0.352
same,glycan array binding signal (z-score),[24],0.13
same,glycan array binding signal (z-score),[25],0.107
same,glycan array binding signal (z-score),[26],-0.088
same,glycan array binding signal (z-score),[27],0.34
same,glycan array binding signal (z-score),[28],-0.184
same,glycan array binding signal (z-score),[29],-0.168
same,glycan array binding signal (z-score),[30],-0.053
